Assay results reported in the supplement of paper PMC10849652.
Targets with a hit are over-represented here; the source holds about 7,900 in all. About 0.6% of all pairs of compound and target were hits. Values without a mark were called inactive.

How the values were obtained:
Experiment in all cases: log2 fold change, soluble protein after heating vs DMSO (PISA); higher = thermal stabilisation; K562 cells, 10 uM, 30 min; active = over 0.2 and 3.5 SD of the protein, either way, in both replicates (recomputed)
[1] = compound: COC1=CC=C(C=C1)CN2C=CC3=C2C=C(C=C3)C(=O)NO
Procedure, shortened: (§1)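 K562 cells at 2×10^6 cells/mL were treated with 10 μM compound for 30 min. Aliquots were heated for 3 min across 48°C-58°C, pooled, and extracted in PBS with 0.5% NP-40 at 4°C; soluble protein was the supernatant after 21,000xg for 90 min. Soluble protein was quantified by TMTpro 16plex LC-MS/MS with channel sums equalised, and reported as log2 fold change in thermal stability against DMSO controls, with values from duplicates.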

filanesib = compound: CON(C)C(=O)N1N=C(c2cc(F)ccc2F)S[C@@]1(CCCN)c1ccccc1 [filanesib]
Procedure, shortened: as §1

zotarolimus = compound: CO[C@H]1C[C@@H]2CC[C@@H](C)[C@@](O)(O2)C(=O)C(=O)N2CCCC[C@H]2C(=O)O[C@H]([C@H](C)C[C@@H]2CC[C@H](n3cnnn3)[C@H](OC)C2)CC(=O)[C@H](C)/C=C(\C)[C@@H](O)[C@@H](OC)C(=O)[C@H](C)C[C@H](C)/C=C/C=C/C=C/1C [zotarolimus]
Procedure, shortened: as §1

idasanutlin = compound: COc1cc(C(=O)O)ccc1NC(=O)[C@@H]1N[C@@H](CC(C)(C)C)[C@](C#N)(c2ccc(Cl)cc2F)[C@H]1c1cccc(Cl)c1F [idasanutlin]
Procedure, shortened: as §1

alisertib = compound: COc1cc(Nc2ncc3c(n2)-c2ccc(Cl)cc2C(c2c(F)cccc2OC)=NC3)ccc1C(=O)O [alisertib]
Procedure, shortened: as §1

[2] = compound: COc1cc2nc(-c3cc(F)ccc3O)nc(N[C@@H]3CNC[C@H]3C(C)(C)O)c2cc1OC
Procedure, shortened: as §1

gefitinib = compound: COc1cc2ncnc(Nc3ccc(F)c(Cl)c3)c2cc1OCCCN1CCOCC1 [gefitinib]
Procedure, shortened: as §1

[3] = compound: COc1cccc2cc(-c3nc([C@H]4CC[C@H](C(=O)O)CC4)n4ncnc(N)c34)[nH]c12
Procedure, shortened: as §1

lapatinib = compound: CS(=O)(=O)CCNCc1ccc(-c2ccc3ncnc(Nc4ccc(OCc5cccc(F)c5)c(Cl)c4)c3c2)o1 [lapatinib]
Procedure, shortened: as §1

[4] = compound: CS(=O)(=O)c1ccc(-c2cnc(N)c(C(=O)Nc3ccccc3)n2)cc1
Procedure, shortened: as §1

crizotinib = compound: C[C@@H](Oc1cc(-c2cnn(C3CCNCC3)c2)cnc1N)c1c(Cl)ccc(F)c1Cl [crizotinib]
Procedure, shortened: as §1

[5] = compound: C[C@@H]1COCCN1C2=NC(=NC(=C2)C3(CC3)S(=O)(=O)C)C4=C5C=CNC5=CC=C4
Procedure, shortened: as §1

[6] = compound: C[C@H](C1=CC=C(C=C1)C(=O)NC2=C3C=CNC3=NC=C2)N
Procedure, shortened: as §1

duvelisib = compound: C[C@H](Nc1ncnc2nc[nH]c12)c1cc2cccc(Cl)c2c(=O)n1-c1ccccc1 [duvelisib]
Procedure, shortened: as §1

tozasertib = compound: Cc1cc(Nc2cc(N3CCN(C)CC3)nc(Sc3ccc(NC(=O)C4CC4)cc3)n2)n[nH]1 [tozasertib]
Procedure, shortened: as §1

[7] = compound: Cc1cc(SCc2sc(-c3ccc(C(F)(F)F)cc3)nc2C)ccc1OCC(=O)O
Procedure, shortened: as §1

doramapimod = compound: Cc1ccc(-n2nc(C(C)(C)C)cc2NC(=O)Nc2ccc(OCCN3CCOCC3)c3ccccc23)cc1 [doramapimod]
Procedure, shortened: as §1

ispinesib = compound: Cc1ccc(C(=O)N(CCCN)[C@@H](c2nc3cc(Cl)ccc3c(=O)n2Cc2ccccc2)C(C)C)cc1 [ispinesib]
Procedure, shortened: as §1

pictilisib = compound: CS(=O)(=O)N1CCN(Cc2cc3nc(-c4cccc5[nH]ncc45)nc(N4CCOCC4)c3s2)CC1 [pictilisib]
Procedure, shortened: as §1

gandotinib = compound: Cc1cc(Nc2cc(CN3CCOCC3)c3nc(C)c(Cc4ccc(Cl)cc4F)n3n2)n[nH]1 [gandotinib]
Procedure, shortened: as §1

Sequence of UniProt Q12986 (Q12986 whole entry, looked up): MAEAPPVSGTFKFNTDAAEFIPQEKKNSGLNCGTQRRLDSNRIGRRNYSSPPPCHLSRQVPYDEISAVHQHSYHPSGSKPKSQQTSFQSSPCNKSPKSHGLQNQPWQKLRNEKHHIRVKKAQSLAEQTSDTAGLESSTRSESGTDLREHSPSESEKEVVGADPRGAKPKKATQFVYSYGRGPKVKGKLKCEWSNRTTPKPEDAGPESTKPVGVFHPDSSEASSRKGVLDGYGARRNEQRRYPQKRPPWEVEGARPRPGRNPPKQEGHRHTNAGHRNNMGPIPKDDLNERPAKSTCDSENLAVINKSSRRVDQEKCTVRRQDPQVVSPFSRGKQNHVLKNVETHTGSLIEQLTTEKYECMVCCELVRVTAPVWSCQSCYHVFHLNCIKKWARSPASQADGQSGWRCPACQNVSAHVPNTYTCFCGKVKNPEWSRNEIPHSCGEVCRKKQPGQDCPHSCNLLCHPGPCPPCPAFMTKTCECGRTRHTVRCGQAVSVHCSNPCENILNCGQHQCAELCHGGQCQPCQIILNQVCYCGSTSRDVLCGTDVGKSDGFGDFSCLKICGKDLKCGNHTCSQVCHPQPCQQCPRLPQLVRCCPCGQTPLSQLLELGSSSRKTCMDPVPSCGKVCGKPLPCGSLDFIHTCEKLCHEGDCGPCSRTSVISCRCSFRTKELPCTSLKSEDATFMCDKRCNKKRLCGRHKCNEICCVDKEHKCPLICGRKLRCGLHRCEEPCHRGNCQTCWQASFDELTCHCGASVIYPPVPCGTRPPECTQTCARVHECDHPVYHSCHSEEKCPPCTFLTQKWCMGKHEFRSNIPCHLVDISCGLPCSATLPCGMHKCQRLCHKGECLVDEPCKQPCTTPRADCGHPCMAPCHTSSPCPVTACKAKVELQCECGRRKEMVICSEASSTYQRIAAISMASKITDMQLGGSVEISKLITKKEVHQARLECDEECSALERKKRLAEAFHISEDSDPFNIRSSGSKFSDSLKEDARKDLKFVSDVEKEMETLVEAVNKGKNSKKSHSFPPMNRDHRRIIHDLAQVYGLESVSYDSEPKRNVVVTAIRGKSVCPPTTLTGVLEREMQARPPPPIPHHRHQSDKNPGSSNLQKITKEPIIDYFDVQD
Sequence of UniProt Q15746 (Q15746 whole entry, looked up): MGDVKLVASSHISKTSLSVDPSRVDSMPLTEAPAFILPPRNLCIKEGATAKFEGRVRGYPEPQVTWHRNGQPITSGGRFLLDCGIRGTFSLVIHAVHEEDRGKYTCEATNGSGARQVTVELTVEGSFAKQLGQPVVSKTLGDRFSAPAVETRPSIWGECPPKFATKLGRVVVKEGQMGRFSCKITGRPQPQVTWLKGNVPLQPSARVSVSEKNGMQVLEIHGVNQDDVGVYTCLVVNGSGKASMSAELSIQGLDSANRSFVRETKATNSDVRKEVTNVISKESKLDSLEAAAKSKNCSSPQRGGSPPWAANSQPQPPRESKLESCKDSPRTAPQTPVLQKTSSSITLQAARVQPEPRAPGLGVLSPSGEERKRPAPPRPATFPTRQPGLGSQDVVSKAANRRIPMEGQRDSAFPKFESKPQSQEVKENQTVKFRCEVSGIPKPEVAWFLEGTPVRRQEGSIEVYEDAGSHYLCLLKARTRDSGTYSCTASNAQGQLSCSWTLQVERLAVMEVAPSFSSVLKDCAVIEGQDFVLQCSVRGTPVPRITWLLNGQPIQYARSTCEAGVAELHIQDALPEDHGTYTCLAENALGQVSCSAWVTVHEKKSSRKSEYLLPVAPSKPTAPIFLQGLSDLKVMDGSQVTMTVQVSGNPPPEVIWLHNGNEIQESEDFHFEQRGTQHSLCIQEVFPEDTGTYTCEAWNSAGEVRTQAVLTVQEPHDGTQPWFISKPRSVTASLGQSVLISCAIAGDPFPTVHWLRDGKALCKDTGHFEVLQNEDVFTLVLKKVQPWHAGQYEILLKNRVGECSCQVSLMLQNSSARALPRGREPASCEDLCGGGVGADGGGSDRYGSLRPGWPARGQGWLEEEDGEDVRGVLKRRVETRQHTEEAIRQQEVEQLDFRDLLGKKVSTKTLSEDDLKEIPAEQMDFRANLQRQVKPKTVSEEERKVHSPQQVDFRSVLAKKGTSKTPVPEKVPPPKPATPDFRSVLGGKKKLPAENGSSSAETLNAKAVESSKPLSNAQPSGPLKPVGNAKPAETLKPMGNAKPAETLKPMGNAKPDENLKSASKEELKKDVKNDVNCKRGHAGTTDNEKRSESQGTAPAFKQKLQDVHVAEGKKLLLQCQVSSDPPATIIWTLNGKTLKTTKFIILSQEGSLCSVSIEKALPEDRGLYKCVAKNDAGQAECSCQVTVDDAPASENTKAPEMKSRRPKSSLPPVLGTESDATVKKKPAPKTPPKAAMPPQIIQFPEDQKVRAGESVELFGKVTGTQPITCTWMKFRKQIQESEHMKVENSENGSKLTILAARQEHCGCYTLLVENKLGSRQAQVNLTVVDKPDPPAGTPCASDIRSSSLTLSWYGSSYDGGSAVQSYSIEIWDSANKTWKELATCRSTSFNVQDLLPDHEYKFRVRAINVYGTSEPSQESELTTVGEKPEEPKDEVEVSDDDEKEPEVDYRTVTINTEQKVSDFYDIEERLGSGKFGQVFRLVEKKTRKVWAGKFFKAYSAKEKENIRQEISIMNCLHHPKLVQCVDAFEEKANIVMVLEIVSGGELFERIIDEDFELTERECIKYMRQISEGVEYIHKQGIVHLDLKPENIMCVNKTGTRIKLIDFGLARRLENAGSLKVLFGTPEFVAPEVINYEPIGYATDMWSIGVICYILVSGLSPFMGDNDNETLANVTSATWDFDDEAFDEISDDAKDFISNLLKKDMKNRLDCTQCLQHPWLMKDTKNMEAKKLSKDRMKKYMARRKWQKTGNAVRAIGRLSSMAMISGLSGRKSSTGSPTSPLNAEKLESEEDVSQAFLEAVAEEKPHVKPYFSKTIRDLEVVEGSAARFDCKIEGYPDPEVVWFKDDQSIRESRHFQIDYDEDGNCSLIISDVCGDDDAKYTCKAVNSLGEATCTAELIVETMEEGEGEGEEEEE
Sequence of UniProt O15118 (O15118 whole entry, looked up): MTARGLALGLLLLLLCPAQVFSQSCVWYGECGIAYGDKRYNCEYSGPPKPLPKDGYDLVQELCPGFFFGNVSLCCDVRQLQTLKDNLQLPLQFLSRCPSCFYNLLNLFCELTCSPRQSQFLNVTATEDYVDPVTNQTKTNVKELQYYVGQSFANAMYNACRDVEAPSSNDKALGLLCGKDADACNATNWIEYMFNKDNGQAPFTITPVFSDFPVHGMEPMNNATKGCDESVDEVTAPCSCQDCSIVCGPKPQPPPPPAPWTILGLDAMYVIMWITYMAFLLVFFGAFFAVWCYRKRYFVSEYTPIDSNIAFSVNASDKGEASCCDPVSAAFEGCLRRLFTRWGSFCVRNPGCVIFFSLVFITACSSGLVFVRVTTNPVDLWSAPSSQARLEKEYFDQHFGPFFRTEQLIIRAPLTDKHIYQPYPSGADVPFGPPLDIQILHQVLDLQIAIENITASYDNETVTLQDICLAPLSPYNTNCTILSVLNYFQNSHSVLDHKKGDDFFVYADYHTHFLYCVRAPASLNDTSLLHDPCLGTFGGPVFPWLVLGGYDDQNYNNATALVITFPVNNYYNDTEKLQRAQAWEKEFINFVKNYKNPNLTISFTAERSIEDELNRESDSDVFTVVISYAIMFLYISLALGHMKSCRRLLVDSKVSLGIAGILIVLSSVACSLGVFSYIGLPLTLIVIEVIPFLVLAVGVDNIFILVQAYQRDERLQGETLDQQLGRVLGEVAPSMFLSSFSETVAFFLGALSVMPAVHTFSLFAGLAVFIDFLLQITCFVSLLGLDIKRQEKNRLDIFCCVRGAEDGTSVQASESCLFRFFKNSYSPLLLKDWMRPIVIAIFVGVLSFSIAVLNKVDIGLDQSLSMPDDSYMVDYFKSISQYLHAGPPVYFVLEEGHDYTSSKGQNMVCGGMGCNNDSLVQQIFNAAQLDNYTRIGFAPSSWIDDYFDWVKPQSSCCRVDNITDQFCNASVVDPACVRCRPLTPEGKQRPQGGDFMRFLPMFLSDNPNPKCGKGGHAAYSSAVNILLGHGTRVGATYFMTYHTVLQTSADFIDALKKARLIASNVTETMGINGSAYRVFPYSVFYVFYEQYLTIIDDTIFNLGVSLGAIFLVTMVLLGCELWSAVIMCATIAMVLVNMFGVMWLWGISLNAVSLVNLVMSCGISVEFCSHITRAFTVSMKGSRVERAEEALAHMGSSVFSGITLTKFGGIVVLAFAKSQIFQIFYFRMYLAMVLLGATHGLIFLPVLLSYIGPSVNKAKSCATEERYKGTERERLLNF
Sequence of UniProt O95169 (O95169 whole entry, looked up): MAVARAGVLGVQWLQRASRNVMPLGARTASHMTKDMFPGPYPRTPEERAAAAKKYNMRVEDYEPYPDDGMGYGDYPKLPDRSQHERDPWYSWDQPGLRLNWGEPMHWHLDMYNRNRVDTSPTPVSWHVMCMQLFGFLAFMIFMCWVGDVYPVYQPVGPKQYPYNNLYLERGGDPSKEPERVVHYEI
Sequence of UniProt Q92692 (Q92692 whole entry, looked up): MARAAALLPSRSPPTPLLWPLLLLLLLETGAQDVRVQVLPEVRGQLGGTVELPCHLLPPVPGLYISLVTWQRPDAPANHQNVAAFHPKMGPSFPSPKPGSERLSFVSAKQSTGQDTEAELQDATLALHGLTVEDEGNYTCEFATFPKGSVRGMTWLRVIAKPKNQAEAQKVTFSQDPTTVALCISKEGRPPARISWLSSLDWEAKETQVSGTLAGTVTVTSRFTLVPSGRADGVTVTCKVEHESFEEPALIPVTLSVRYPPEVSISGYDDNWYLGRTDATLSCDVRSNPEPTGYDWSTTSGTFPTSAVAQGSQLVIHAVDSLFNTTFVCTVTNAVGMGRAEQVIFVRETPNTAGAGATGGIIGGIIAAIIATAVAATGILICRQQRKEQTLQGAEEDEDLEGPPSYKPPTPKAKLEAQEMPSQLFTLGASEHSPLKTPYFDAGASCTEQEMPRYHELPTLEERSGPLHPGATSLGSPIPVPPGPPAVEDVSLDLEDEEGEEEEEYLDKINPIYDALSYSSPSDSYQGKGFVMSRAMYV

Target | log2 fold change [1] | log2 fold change (filanesib) | log2 fold change (zotarolimus) | log2 fold change (idasanutlin) | log2 fold change (alisertib) | log2 fold change [2] | log2 fold change (gefitinib) | log2 fold change [3] | log2 fold change (lapatinib) | log2 fold change [4] | log2 fold change (crizotinib) | log2 fold change [5] | log2 fold change [6] | log2 fold change (duvelisib) | log2 fold change (tozasertib) | log2 fold change [7] | log2 fold change (doramapimod) | log2 fold change (ispinesib) | log2 fold change (pictilisib) | log2 fold change (gandotinib)
MRPS21 (UniProt P82921) | 0.007 | 0.032 | 0.026 | -0.293 | 0.043 | -0.053 | 0.019 | 0.021 | 0.261 | 0.146 | -0.128 | 0.07 | 0.209 | 0.155 | 0.004 | 0.16 | 0.037 | -0.239 |  | 
NDUFB8 (UniProt O95169) | -0.042 | 0.004 | -0.005 | 0.069 | -0.04 | -0.141 | -0.023 | 0.06 | -0.036 | 0.035 | 0.09 | -0.015 | -0.001 | 0.161 | 0.028 | 0.078 | -0.057 | 0.123 | -0.034 | 0.045
NFX1 (UniProt Q12986) | -0.152 | 0.133 | -0.141 | 0.102 | 0.203 | 0.079 | 0.037 | -0.012 | 0.112 | -0.024 | -0.232 | -0.315 | 0.09 | 0.172 | -0.008 | -0.164 | 0.293 | -0.202 | 0.004 | 0.21
MRPS6 (UniProt P82932) | 0.204 | -0.019 | 0.038 | -0.275 (active) | 0.029 | 0.012 | -0.051 | -0.081 | 0.035 | -0.038 | -0.076 | 0.117 | 0.085 | -0.002 | 0.022 | 0.081 | 0.048 | -0.208 | -0.003 | -0.016
NPC1 (UniProt O15118) | 0.04 | -0.12 | -0.038 | 0.025 | -0.067 | 0.035 | -0.027 | 0.057 | 0.026 | 0.016 | -0.132 | 0.024 | -0.102 | 0.043 | -0.04 | -0.038 | -0.087 | -0.148 | 0 | 0.015
NECTIN2 isoform 2 (UniProt Q92692) | 0.106 | 0.094 |  | 0.061 | -0.016 |  | -0.048 | 0.093 |  | -0.059 | 0.062 | -0.2 |  | -0.248 |  | -0.149 | -0.086 | 0.198 | -0.368 | -0.206
MRPS26 (UniProt Q9BYN8) | -0.039 | 0.09 | 0.04 | -0.145 | -0.078 | 0.041 |  | 0.072 | 0.074 | 0.097 | 0.005 | 0.009 | 0.291 | 0.002 | 0.146 | 0.065 | 0.059 | -0.421 (active) | -0.155 | 0.158
MYLK (UniProt Q15746) | -0.293 | 0.041 | 0.01 |  | -0.095 | 0.043 | 0.342 | 0.16 | 0.06 | 0.279 | 0.027 |  | 0.107 | 0.009 | 0.327 | 0.04 | 1.42 (active) | -0.054 | 0.098 | -0.018
